Hits are enriched below; roughly 3.5% of the tested compounds scored in any of these assays.
MITF primary = MITF inhibitors, primary screen, biochemical, AlphaScreen, human; hit rate 0.91% among 650,000; inhibition, % at 2.6 µM; AlphaScreen MITF homodimerization, bead proximity signal; Microphthalmia-associated transcription factor (Homo sapiens), O75030; in the data active means inhibition above about 50%;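 further: 0% = vehicle wells with protein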
FBW7 act = FBW7 E3 ligase activators, primary screen, biochemical, AlphaScreen, human; F-box/WD repeat-containing protein 7 (Homo sapiens), Q969H0; AlphaScreen FBW7–phospho-cyclin E peptide binding, activator screen; normalized activity (activation), % at 26.1 µM; hit rate 0.13% among 650,000; in the data active means normalized activity above about 1.9%;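 further: purified mutant Fbw7 with reduced substrate affinity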
TEAD-YAP block = TEAD-YAP interaction inhibition, primary screen, TEAD-YAP interaction inhibitor project, luminescence, HEK-TIYL cells | TEAD-Gal4/YAP UAS-luciferase luminescence | inhibition, % at 9.12 µM | hit rate 1.4% among 640,000 | AID 1259422, 2018; in the data active means inhibition above about 32%;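 further: 0% = median of test compound wells and 100% = reference inhibitor wells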
GPR151 ag = activators of human GPR151, primary screen, cell-based, PathHunter beta-arrestin, luminescence; G-protein coupled receptor 151 (Homo sapiens), Q8TDV0; PathHunter beta-arrestin GPR151 cells; activation, % at 11.2 µM; hit rate 1% among 650,000; AID 1508602, 2020; in the data active means activation above about 4.9%;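 further: 0% = median of compound wells and 100% = cells with positive control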
Target sequence (Q8TDV0 whole entry, looked up): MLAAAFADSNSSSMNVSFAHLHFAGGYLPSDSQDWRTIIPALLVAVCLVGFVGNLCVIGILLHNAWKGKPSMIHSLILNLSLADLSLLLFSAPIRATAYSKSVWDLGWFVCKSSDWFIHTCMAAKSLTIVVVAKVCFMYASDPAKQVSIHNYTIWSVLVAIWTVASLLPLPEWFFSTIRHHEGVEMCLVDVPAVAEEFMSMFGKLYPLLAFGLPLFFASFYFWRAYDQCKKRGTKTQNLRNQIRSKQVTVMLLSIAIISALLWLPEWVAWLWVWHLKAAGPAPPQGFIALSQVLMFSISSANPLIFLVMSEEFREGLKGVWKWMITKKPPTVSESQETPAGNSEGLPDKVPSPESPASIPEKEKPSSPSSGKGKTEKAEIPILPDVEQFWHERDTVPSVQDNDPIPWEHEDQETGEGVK
* = called active by the depositor.

SMILES | MITF primary | FBW7 act | TEAD-YAP block | GPR151 ag
COc1ccc(-c2nc(N)c3ncn(-c4ccsc4)c3n2)cc1 | 6 | 0 | 36* | 0
COCCNC(=O)CN(C(=O)CCC(=O)Nc1ccccn1)c1ccc2c(c1)OCO2 | 8 | 0 | -5 | -1
CCC(=O)NC(c1ccc(N(C)C)cc1)c1ccc2cccnc2c1O (stereo not drawn) | 35 | -2 | 69* | 0
COc1cc(C)c(S(=O)(=O)Nc2cccc(C(=O)O)c2)cc1C | -22 | 0 | -11 | -1
CCN(CC)S(=O)(=O)c1ccc(OC)c(NC(=O)CC(C)C)c1 | -5 | 0 | 6 | 1
CC(=O)Nc1ccc(S(=O)(=O)N2CCC(N3CCOCC3)CC2)cc1 | 28 | 0 | 1 | -1
CC(C)(C)C1CCc2onc(C(=O)NC3CCCC3)c2C1 (stereo not drawn) | 13 | 2.6* | 0 | 1
c1cc(Cn2cccn2)cc(Nc2nccc(-c3cncc(N4CCOCC4)c3)n2)c1 | 21 | 0 | 79* | -2
C[C@@H]1O[C@@H](OC[C@H]2OC(Oc3c(-c4ccc(O)c(O)c4)oc4cc(O)cc(O)c4c3=O)[C@H](O)[C@@H](O)[C@@H]2O)[C@H](O)[C@H](O)[C@H]1O (stereo partly drawn) | 82* | 0 | 7 | 0
COc1ccc(/C=N/NC(=O)c2cc([N+](=O)[O-])ccc2O)cc1 | -5 | 0 | 33* | -9
CCOC(=O)CSC1=C(C#N)C(c2ccc(F)cc2)CC(=O)N1 (stereo not drawn) | 15 | 0 | 42* | -2
COc1cc(Nc2nc(NCCCN3CCCC3=O)c3ncn(-c4ccsc4)c3n2)cc(OC)c1OC | 2 | 0 | 54* | -1
COc1cccc(CN(C)CCN(C)C)c1O | -1 | 0 | 1 | -2
Fc1cc(-c2ccnc(Nc3ccc(N4CCOCC4)cc3)n2)cc(N2CCN(C3CC3)CC2)c1 | 2 | 0 | 48* | 0
O=C1CC(=O)c2ccc3c4c(ccc1c24)C(=O)CC3=O | 12 | 0 | -9 | 0
Cc1ccc(S(=O)(=O)CCOCCOCCOS(=O)(=O)c2ccc(C)cc2)cc1 | -1 | 0 | 8 | -1
Cc1ccc(NC(=O)CCCOc2cccc(C)c2)cc1 | 1 | 1 | -10 | 1
O=c1c2c(-c3ccccc3)csc2ncn1CCOc1ccccc1 | -5 | 0 | -7 | 1
CC1=NN(c2nc(-c3ccc(C)cc3)cs2)C(=O)C1C(c1ccccc1)C(C#N)C(N)=O (stereo not drawn) | -16 | 0 | 75* | 3
COC(=O)C1=C(C)N(C)C(=O)NC1c1ccc([N+](=O)[O-])cc1 (stereo not drawn) | -7 | 0 | -1 | 2
O=C(CN(c1ccccc1)S(=O)(=O)c1ccccc1[N+](=O)[O-])NCc1ccc(Cl)cc1 | -1 | 0 | 14 | 1
CNC(=O)c1ccc(Nc2cc(Nc3ccccc3C(=O)NC)c(C(F)(F)F)cn2)nc1 | 13 | 0 | 88* | -1
O=C(CCCOc1ccc(Cl)cc1Cl)NNC(=O)C(c1ccccc1)c1ccccc1 | -2 | 0 | 2 | 0
CCCOc1ccc(/C(O)=C2\C(=O)C(=O)N(CCCN(C)C)C2c2ccc(OC)c(OC)c2)c(C)c1 (stereo not drawn) | 15 | 0 | 33* | -2
COc1ccc(NC(=O)c2cc([N+](=O)[O-])ccc2Cl)cc1 | 4 | 0 | 34* | 1
SMILES | MITF primary | FBW7 act | TEAD-YAP block | GPR151 ag
Cc1ccccc1N=c1oc2ccccc2cc1-c1nc2ccccc2[nH]1 | 0 | 0 | 43* | -10
Cc1ccsc1/C=N/NC(=O)c1sc(N)nc1C | 1 | 0 | -37 | -1
COc1ccccc1Nc1nnc(SCc2nc3ccc(Cl)cc3n2CCO)s1 | 4 | 0 | -2 | -1
COc1ccc(C2=N/C(=C\c3c(OC)ccc4ccccc34)C(=O)O2)cc1OC | 3 | 0 | 10 | -2
Cc1ccc(-c2nnc(Cc3ccc([N+](=O)[O-])cc3)o2)cc1 | 22 | 0 | 61* | -1
O=C(Nc1ccccc1)c1cccc(N2C(=O)C3CC=CCC3C2=O)c1 (stereo not drawn) | 2 | 0 | 0 | 0
COc1cc(C(=O)NCc2ccc(C(=O)NCCc3ccccc3)cc2)cc(OC)c1OC | 11 | 0 | -5 | -1
CC(C)CC(=O)Nc1ccc2nn(-c3ccccc3)nc2c1 | 10 | 3.0* | -49 | -1
CCCc1nnc(SCC(N)=O)n1C | -5 | 0 | 13 | 0
O=C(CN1C(=O)NC2(CCCc3sccc32)C1=O)NCc1ccco1 (stereo not drawn) | 4 | 0 | -4 | 1
COc1cccn2c(C(=O)NCc3ccc4c(c3)OCO4)c(C(F)(F)F)nc12 | 8 | 0 | -4 | 0
N=C1C(c2nc3ccccc3s2)=C(O)CN1/N=C/C=O | 1 | 0 | 2 | 1
Cc1no[n+]([O-])c1COc1ccc(/C=C(\C#N)c2ccc([N+](=O)[O-])cc2)cc1 | -8 | 0 | 0 | 0
O=C1C(Cl)=C(Nc2cccc(O)c2)C(=O)N1c1ccccc1Cl | 16 | 0 | 3 | 0
CCNc1ccc(C(=O)NN)cc1[N+](=O)[O-] | 0 | 0 | 35* | 2
CSc1nc2c(c(=O)[nH]c(=O)n2C)n1CCSc1nc2ccccc2s1 | 5 | 1 | 37* | 0
O=C(c1ccc([N+](=O)[O-])c(Cl)c1)N1CCN(Cc2ccc3c(c2)OCO3)CC1 | 30 | 0 | 51* | 0
CCOC(=O)c1cnc2c(OC)cccc2c1NCc1ccco1 | -5 | 0 | 46* | -1
CCOC(=O)CSC1=C(C#N)C(c2ccccc2F)CC(=O)N1 (stereo not drawn) | 14 | 0 | 48* | 1
COc1ccc(C(NC(=O)Cc2ccccc2)c2ccc3cccnc3c2O)cc1OC (stereo not drawn) | 24 | -2 | 90* | 1
CN(C)c1ccc(C2NC(=O)c3ccccc3N2)cc1 (stereo not drawn) | 1 | 0 | 56* | -4
CCC1SC(CC)C(=O)N(CC(=O)Nc2ccccc2F)C1=O (stereo not drawn) | -2 | 0 | -7 | 1
COC(=O)c1c(C)oc2ccc(N(C(=O)c3ccc([N+](=O)[O-])cc3)S(=O)(=O)c3ccc(C)cc3)cc12 | 21 | 0 | 58* | 0
CC1CCCC(NC(=O)C2N(Cc3ccccc3Cl)C(=O)C3C(C(=O)Nc4cccc(Cl)c4)C4C=CC32O4)C1C (stereo not drawn) | 4 | 0 | -2 | -1
Cc1ccc(NC(=O)Cn2c(-n3nc(C)cc3C)nc(C)cc2=O)cc1 | 4 | 1 | 43* | -1
CC(C)n1c(=S)[nH]c2c(sc3ccc([N+](=O)[O-])cc32)c1=O | -5 | 0 | 8 | 1
COc1ccc(-c2csc(NC(=O)c3ccccc3NS(=O)(=O)c3ccc(C)cc3)n2)cc1 | -5 | 0 | 38* | 1
N#Cc1cc(-c2ccnc(Nc3cccc(CN4CCCCC4)c3)n2)cc(N2CCOCC2)c1 | 16 | 0 | 86* | -1
